DAX1 inh-1: DAX1 (NR0B1) inhibitors, primary screen, cell-based, HEK293, Gal4-DAX1, luciferase luminescence. Nuclear receptor subfamily 0 group B member 1 (Homo sapiens), P51843. HEK293 Gal4-DAX1 luciferase reporter. inhibition, % at 6.75 µM. actives 0.99% (n = 340,000);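 active = inhibition above the mean over all tested compounds plus 3 SD, cut at about 4.2% in these data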;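 note: inhibition shows as a rise in luminescence from relieved DAX1 repression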
Target sequence (P51843 207-470 limits assumed): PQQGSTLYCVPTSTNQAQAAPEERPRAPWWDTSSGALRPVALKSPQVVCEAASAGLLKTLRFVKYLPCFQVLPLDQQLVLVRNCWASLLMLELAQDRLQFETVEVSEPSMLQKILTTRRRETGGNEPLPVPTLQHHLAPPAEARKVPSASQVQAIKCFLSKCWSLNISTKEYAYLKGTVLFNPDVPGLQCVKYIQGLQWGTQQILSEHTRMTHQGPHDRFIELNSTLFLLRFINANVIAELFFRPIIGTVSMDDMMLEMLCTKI
hgDAF12 agonist: H. glycines DAF-12 receptor agonists, primary screen, cell-based, luminescence, HEK293, GAL4 fusion, UAS-luciferase | actives 1.8% (n = 370,000) | activation, % at 6.8 µM | Nuclear hormone receptor DAF-12 (Heterodera glycines), GAL4 fusion | HEK293 GAL4-hgDAF12 UAS-luciferase reporter, agonist luminescence; normalized to butyrate control | AID 687014, 2013;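 active = activation above a cutoff set at the mean of all screened compounds plus 3 SD, cut at about 10% in these data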
ssDAF12 agonist: S. stercoralis DAF-12 nuclear receptor activators, primary screen, cell-based, luminescence, HEK293, GRIP1 co-expression, lit1-tk-luc; HEK293 ssDAF-12/GRIP1 lit1-tk-luc reporter; % of 3 µM dafachronic acid response; Nuclear hormone receptor DAF-12 (Strongyloides stercoralis); activation, % at 6.8 µM; actives 1% (n = 370,000);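 active = activation above the mean over all tested compounds plus 3 SD, cut at about 0.9% in these data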
DAX1 inh-2: DAX1 (NR0B1) inhibitors on StAR promoter, primary screen, cell-based, luminescence, SF-1 (NR5A1), full-length DAX-1; HEK293T StAR-luciferase reporter, SF-1/DAX-1 repression relief; inhibition, % at 6.8 µM; actives 1.1% (n = 370,000); AID 652010, 2013;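 active = inhibition above the mean over all tested compounds plus 3 SD, cut at about 3.6% in these data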;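 note: higher inhibition means more luminescence from relief of DAX-1 repression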
hcDAF12 agonist: H. contortus DAF-12 nuclear receptor activators, primary screen, cell-based, luminescence, HEK293, lit1-tk-luc reporter; HEK293 hcDAF-12 lit1-tk-luc reporter; 0% DMSO, 100% Δ7-dafachronic acid; activation, % at 6.8 µM; actives 1.4% (n = 370,000); AID 652067, 2013;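 active = activation above the mean of all tested compounds plus 3 SD, cut at about 5.5% in these data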
A number is an active result. Most compounds without a hit are left out; they make up all but 4.1% or so of the library.

For Cc1ccc(C(=O)c2cc3ccccc3o2)cc1 the results were DAX1 inh-1 inactive, hgDAF12 agonist 11.8, ssDAF12 agonist inactive, DAX1 inh-2 inactive and hcDAF12 agonist inactive.
Screening Nc1cc(Cl)ccc1C(=O)OCC(=O)NCc1cccs1 returned DAX1 inh-1 inactive, hgDAF12 agonist inactive, ssDAF12 agonist inactive, DAX1 inh-2 inactive and hcDAF12 agonist inactive.
`CNC(=O)c1cc2c(cn1)[nH]c1ccccc12` gave DAX1 inh-1 inactive, hgDAF12 agonist inactive, ssDAF12 agonist inactive, DAX1 inh-2 3.7 and hcDAF12 agonist inactive.
COc1cc(CO)ccc1OCc1ccc(Cl)nc1 was read as DAX1 inh-1 inactive, hgDAF12 agonist 11, ssDAF12 agonist 1.3, DAX1 inh-2 inactive and hcDAF12 agonist inactive.
For O=C(Nc1ccc(F)cc1)Nc1c(-c2ccc(F)cc2)nc2ncccn12 the results were hgDAF12 agonist inactive, ssDAF12 agonist 1.8, DAX1 inh-2 inactive and hcDAF12 agonist inactive.
Screening COc1cccc(NC(=O)c2ccccc2)c1 returned DAX1 inh-1 inactive, hgDAF12 agonist inactive, ssDAF12 agonist inactive, DAX1 inh-2 inactive and hcDAF12 agonist inactive.
CSc1ccc(NC(=O)NN(c2ccccc2)C2CCS(=O)(=O)C2)cc1 (centres undefined) was read as DAX1 inh-1 inactive, hgDAF12 agonist inactive, ssDAF12 agonist inactive, DAX1 inh-2 inactive and hcDAF12 agonist inactive.
`Cc1ccc(O)c(NC(=O)c2cc(-c3ccccc3)on2)c1` gave DAX1 inh-1 4.9, hgDAF12 agonist inactive, ssDAF12 agonist inactive, DAX1 inh-2 inactive and hcDAF12 agonist inactive.
`CC(=O)Nc1ccc(N/C=C/C(=O)c2ccc(C)o2)cc1` gave DAX1 inh-1 inactive, hgDAF12 agonist inactive, ssDAF12 agonist inactive, DAX1 inh-2 inactive and hcDAF12 agonist inactive.
`COCCNc1ccc(N2C(=O)C3CCCCC3C2=O)cc1[N+](=O)[O-]` (centres undefined) gave DAX1 inh-1 4.6, hgDAF12 agonist inactive, ssDAF12 agonist inactive, DAX1 inh-2 inactive and hcDAF12 agonist inactive.
For CC(=O)Nc1cccc(-c2csc(Nc3cc(C)ccn3)n2)c1 the results were DAX1 inh-1 inactive, hgDAF12 agonist 11, ssDAF12 agonist inactive, DAX1 inh-2 inactive and hcDAF12 agonist inactive.
For COc1ccc(C#Cc2c(-c3ccccc3OC)oc3ccccc23)cc1 the results were hgDAF12 agonist inactive, ssDAF12 agonist inactive, DAX1 inh-2 inactive and hcDAF12 agonist inactive.
For O=C(NCCN1CCOCC1)c1ccc(CS(=O)(=O)c2c(Cl)cccc2Cl)o1 the results were DAX1 inh-1 7.2, hgDAF12 agonist inactive, ssDAF12 agonist inactive, DAX1 inh-2 inactive and hcDAF12 agonist inactive.
For COc1ccc2nc3cc(Cl)ccc3c(Nc3cc(C(C)C)c(O)cc3C)c2c1 the results were DAX1 inh-1 inactive, hgDAF12 agonist inactive, ssDAF12 agonist inactive, DAX1 inh-2 inactive and hcDAF12 agonist inactive.
For Cc1cc(C)c(-c2nc3ccccc3s2)[nH]1 the results were DAX1 inh-1 inactive, hgDAF12 agonist inactive, ssDAF12 agonist inactive, DAX1 inh-2 inactive and hcDAF12 agonist 6.3.
O=S(=O)(Cc1nc2ccccc2s1)c1ccccc1 was read as DAX1 inh-1 inactive, hgDAF12 agonist 11, ssDAF12 agonist inactive, DAX1 inh-2 inactive and hcDAF12 agonist inactive.
Screening c1ccc(Cn2ccc3ccc(-c4ccc5ccn(Cc6cccc(-c7cccs7)c6)c5c4)cc32)cc1 returned hgDAF12 agonist inactive, ssDAF12 agonist inactive, DAX1 inh-2 inactive and hcDAF12 agonist inactive.
Screening CC1(C(=O)Nc2ccc(F)cc2F)CCN1C(=O)CCC1CCCC1 (centres undefined) returned hgDAF12 agonist inactive, ssDAF12 agonist inactive, DAX1 inh-2 inactive and hcDAF12 agonist inactive.
